Laboratory results as given in PubChem BioAssay (NCATS).
Results filed as inconclusive are left out. Activity calls are given as the source filed them. The call rests on the fitted dose curve; in most records, active means well fitted curve in the direction sought with a large enough effect; inconclusive means small, poorly fitted or top-dose-only effect, or another doubt; inactive means no such curve, though single readings can be large; an effect the other way counts as inactive or inconclusive.

Tests used:
MKL-1 = assay: qHTS assay to identify novel small-molecules to repurpose for Merkel cell carcinoma treatment (AID 1296009); settings: MCC and control cell lines, CellTiter-Glo viability, 72 h; series mostly up to 46 µM; further: nearly all actives have a fitted effect of over 60% in size; further: potency means the concentration at half of the fitted maximal effect
Procedure, shortened: (§1)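 qHTS format: cells treated with library compounds in DMSO across 8 (NPC) or 11 (MIPE) concentrations. Readout after 72 hr at 37 degree celsius was CellTiter-Glo luminescence.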

MKL-2 = assay: as above; settings: MCC and control cell lines, CellTiter-Glo viability, 72 h; series mostly up to 46 µM
Procedure, shortened: as §1

WaGa = assay: as above; settings: MCC and control cell lines, CellTiter-Glo viability, 72 h; series mostly up to 46 µM
Procedure, shortened: as §1

C33A = assay: Primary qHTS to identify gynecologic anti-cancer compounds using libraries of approved drugs and bioactive compounds (AID 1345084); settings: Gynecologic cancer cell panel viability, ATPlite luminescence, 48 h; series mostly up to 57.5 µM; further: nearly all actives have a fitted effect of over 55% in size
Procedure, shortened: (§2)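 Luminescence from the ATPlite ATP-monitoring reagent indicates viable cell number; lower signal means cytotoxicity. Cells received compound 16 h after seeding and were exposed for 48 h across five concentrations.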

CASKI = assay: as above; settings: Gynecologic cancer cell panel viability, ATPlite luminescence, 48 h; series mostly up to 57.5 µM
Procedure, shortened: as §2

Es-2 = assay: as above; settings: Gynecologic cancer cell panel viability, ATPlite luminescence, 48 h; series mostly up to 57.5 µM
Procedure, shortened: as §2

HeLa = assay: as above; settings: Gynecologic cancer cell panel viability, ATPlite luminescence, 48 h; series mostly up to 57.5 µM
Procedure, shortened: as §2

Hek293T = assay: as above; settings: Gynecologic cancer cell panel viability, ATPlite luminescence, 48 h, control line for the selectivity index; series mostly up to 57.5 µM
Procedure, shortened: as §2

JEG-3 = assay: as above; settings: Gynecologic cancer cell panel viability, ATPlite luminescence, 48 h; series mostly up to 57.5 µM
Procedure, shortened: as §2

OV90 = assay: as above; settings: Gynecologic cancer cell panel viability, ATPlite luminescence, 48 h; series mostly up to 57.5 µM
Procedure, shortened: as §2

PA-1 = assay: as above; settings: Gynecologic cancer cell panel viability, ATPlite luminescence, 48 h; series mostly up to 57.5 µM
Procedure, shortened: as §2

SKOV3 = assay: as above; settings: Gynecologic cancer cell panel viability, ATPlite luminescence, 48 h; series mostly up to 57.5 µM
Procedure, shortened: as §2

Tov-21-G = assay: as above; settings: Gynecologic cancer cell panel viability, ATPlite luminescence, 48 h; series mostly up to 57.5 µM
Procedure, shortened: as §2

Tov112D = assay: as above; settings: Gynecologic cancer cell panel viability, ATPlite luminescence, 48 h; series mostly up to 57.5 µM
Procedure, shortened: as §2

CAOV3 = assay: as above; settings: Gynecologic cancer cell panel viability, ATPlite luminescence, 48 h; series mostly up to 57.5 µM
Procedure, shortened: as §2

UISO = assay: qHTS assay to identify novel small-molecules to repurpose for Merkel cell carcinoma treatment (AID 1296009); settings: MCC and control cell lines, CellTiter-Glo viability, 72 h; series mostly up to 46 µM; further: nearly all actives have a fitted effect of over 60% in size; further: potency means the concentration at half of the fitted maximal effect
Procedure, shortened: as §1

NIH3T3 = assay: as above; settings: MCC and control cell lines, CellTiter-Glo viability, 72 h; at 44.8 µM (top of the series) unless noted
Procedure, shortened: as §1

[1] = Drug repurposing screens with cells derived from glioblastoma tumor samples (AID 1345199); settings: GBM patient neurospheres viability, ATP luminescence, 48 h; further: nearly all actives have a fitted effect of over 40% in size
Procedure, shortened: (§3)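 Four patient lines of CD133+ GBM neurospheres were screened at several concentrations; hits were retested in those lines plus three slower-growing GBM lines, using 48-hour treatment and ATP-based viability.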

astro = assay: as above; settings: viability, ATP luminescence, 48 h; series mostly up to 45.9 µM
Procedure, shortened: as §3
On the % scale 0 is the no-effect control and ±100 the full control effect.

CS(=O)(=O)N(Cc1ccco1)CC(O)Cn1c2ccccc2c2ccccc21 (stereo unspecified)
inactive: Potency (MKL-1) | Potency (MKL-2) | Potency (WaGa) | Potency (C33A) | Potency (CASKI) | Potency (Es-2) | Potency (HeLa) | Potency (Hek293T) | Potency (JEG-3) | Potency (OV90) | Potency (PA-1) | Potency (SKOV3) | Potency (Tov-21-G) | Potency (Tov112D)

c1cc(-c2sc(-c3ccncc3)c(-c3ccncc3)c2-c2ccncc2)ccn1
inactive: Potency (MKL-1) | Potency (MKL-2) | Potency (WaGa)

Cc1c(NC(=O)c2ccc(C(C)(C)C)cc2)cccc1-c1cn(C)c(=O)c(Nc2ccc(C(=O)N3CCOCC3)cc2)n1
inactive: Potency (MKL-1) | Potency (MKL-2) | Potency (WaGa) | Potency (C33A) | Potency (CAOV3) | Potency (CASKI) | Potency (Es-2) | Potency (HeLa) | Potency (Hek293T) | Potency (JEG-3) | Potency (OV90) | Potency (PA-1) | Potency (SKOV3) | Potency (Tov-21-G) | Potency (Tov112D)

N#CC(=C(N)Sc1ccccc1N)C(C#N)=C(N)Sc1ccccc1N
inactive: Potency (MKL-1) | Potency (WaGa)
active: Potency (UISO) 1.05 µM

O=C(O)CCc1nc(-c2ccccc2)c(-c2ccccc2)o1
inactive: Potency (MKL-1) | outcome (NIH3T3) | Potency (UISO) | Potency (WaGa) | Potency (C33A) | Potency (CAOV3) | Potency (CASKI) | Potency (Es-2) | Potency (HeLa) | Potency (Hek293T) | Potency (JEG-3) | Potency (OV90) | Potency (PA-1) | Potency (SKOV3) | Potency (Tov-21-G) | Potency (Tov112D) | activity, negative = cell killing ([1]; at 45.9 µM (top of the series), tumour line B) -13% | activity, negative = cell killing ([1]; at 45.9 µM (top of the series), tumour line D) 3.1% | activity, negative = cell killing ([1]; at 46.1 µM (top of the series), tumour line C) -11.6% | Potency (astro)

C=C1C(=O)OC2C=C(C)CCC=C(C)CCC12 (stereo unspecified)
inactive: Potency (MKL-1) | Potency (UISO)

CC1(C)Cc2c(sc(NC(=S)NC(=O)c3ccccc3)c2C(=O)O)CO1
inactive: Potency (MKL-1) | outcome (NIH3T3) | Potency (UISO) | Potency (WaGa)

O=c1cc(-c2ccc(O)cc2)oc2cc(O)cc(O)c12
active: Potency (MKL-1) 2.35 µM | Potency (MKL-2) 1.66 µM | Potency (WaGa) 2.09 µM

COc1ccc(C2CC(c3ccccc3)=NN2c2ccc(S(N)(=O)=O)cc2)cc1 (stereo unspecified)
inactive: Potency (MKL-1) | Potency (MKL-2) | Potency (WaGa) | Potency (C33A) | Potency (CAOV3) | Potency (CASKI) | Potency (Es-2) | Potency (HeLa) | Potency (Hek293T) | Potency (JEG-3) | Potency (OV90) | Potency (PA-1) | Potency (SKOV3) | Potency (Tov-21-G) | Potency (Tov112D)

CCNc1cc(NC2CCC(O)CC2)nc(Nc2ccc3c(ccn3Cc3ccccc3)c2)n1 (stereo unspecified)
inactive: Potency (MKL-1) | outcome (NIH3T3) | Potency (UISO) | Potency (WaGa)

C[C@]12CCC3c4ccc(O)cc4CCC3C1CCC2=O (stereo partly specified)
inactive: Potency (MKL-1) | Potency (MKL-2) | Potency (WaGa)
